High-throughput results (PubChem BioAssay)
S-ASM inh = Inhibitors of Secretory Acid Sphingomyelinase (S-ASM): qHTS; Sphingomyelin phosphodiesterase (Homo sapiens), P17405; placental ASM, HMU-PC fluorogenic substrate, 60 min; Potency, µM (titrated, usually from 57.5 µM), actives largely listed as inhibitors; 340,000 tested, 0.006% active; AID 504937, 2011
Target sequence (P17405 47-631 limits assumed): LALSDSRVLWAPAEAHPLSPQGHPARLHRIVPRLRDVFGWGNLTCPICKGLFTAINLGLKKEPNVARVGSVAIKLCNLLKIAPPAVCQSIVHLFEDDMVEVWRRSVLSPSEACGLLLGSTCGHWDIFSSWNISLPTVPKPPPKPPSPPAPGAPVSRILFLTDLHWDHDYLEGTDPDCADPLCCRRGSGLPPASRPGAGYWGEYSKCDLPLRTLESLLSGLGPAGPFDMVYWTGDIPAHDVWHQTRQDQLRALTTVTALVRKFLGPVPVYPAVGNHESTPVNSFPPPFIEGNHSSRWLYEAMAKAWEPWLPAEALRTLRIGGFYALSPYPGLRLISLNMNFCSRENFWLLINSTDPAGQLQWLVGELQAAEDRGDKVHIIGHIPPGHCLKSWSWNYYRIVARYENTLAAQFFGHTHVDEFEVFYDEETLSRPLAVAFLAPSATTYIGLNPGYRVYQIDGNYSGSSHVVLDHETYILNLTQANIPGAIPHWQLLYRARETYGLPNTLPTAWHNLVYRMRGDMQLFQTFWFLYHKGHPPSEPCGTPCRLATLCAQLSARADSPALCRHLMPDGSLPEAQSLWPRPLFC
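Human placenta-derived ASM enzyme was preincubated with compound for 10 minutes at room temperature, then given fluorogenic substrate HMU-PC0 (9 uM final) for 60 minutes at 37 °C; a pH 10 stop preceded fluorescence reading at Ex 386/Em 447 nm.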
TGFb SMAD3 inh = qHTS for Inhibitors of TGF-b; HepG2 CAGA-GFP TGF-b/SMAD3 reporter, GFP fluorescence, 18 h; TGF-beta stimulated, 500 pg/mL final; Potency, µM (highest dose often 46.1 µM), actives largely listed as inhibitors; 410,000 tested, 1.2% active; AID 588855, 2011; note: nearly all actives have a fitted effect of over 65% in size
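Cell-based qHTS in HEPG2 carrying a CAGA-GFP Smad reporter; compounds added before 500 pg/mL final TGF-beta, 18 h incubation at 37 degrees C, GFP fluorescence quantified per cell by imaging cytometry.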
HepG2 viability = qHTS for Inhibitors of TGF-b: Cytotox Counterscreen; HepG2 CAGA-GFP viability, ATP luminescence, 18 h; 410,000 tested, 0.76% active; AID 588856, 2011; Potency, µM (doses to about 46.1 µM), most hits filed as cytotoxic
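HepG2 CAGA-GFP cells (1000/well, DMEM with 1% FBS) received compound, then TGF-beta at 500 pg/mL final, and were incubated 18 hours at 37 degrees C. Viability was read by CellTiter-Glo luminescence. Media-only wells were set as complete cell-killing and DMSO as no toxicity.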
TDP1 cell CPT = qHTS for Inhibitors of human tyrosyl-DNA phosphodiesterase 1 (TDP1): qHTS in cells in presence of CPT; 420,000 tested, 12% active; chicken DT40 Tdp1-/-;hTDP1 cells + 20 nM CPT, ATP luminescence, 48 h; Potency, µM (series often up to 46.2 µM), most hits filed as inhibitors; note: nearly all actives have a fitted effect of over 55% in size
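Cell growth measured by CellTiter-Glo luminescence after a minimum 48 h, 37 C compound exposure with 20 nM CPT in Tdp1-knockout DT40 cells stably expressing hTDP1, seeded 400/well; qHTS titration format.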
IL1B secr inh = qHTS for Inhibitors of Inflammasome Signaling: IL-1-beta AlphaLISA Primary Screen; THP-1 LPS/ATP IL-1B secretion, AlphaLISA, 16 h; hits give low values; activity change, % at 57.5 µM; 360,000 tested, 4.7% active; in the data active = activity change below about -50%; inconclusive = mostly about -30% to -49%
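THP-1 cells pretreated 1 hr with compounds (up to 57.5 uM final), then stimulated with LPS (250 ng/mL final) plus ATP (1.25 mM final); secreted IL-1B measured by AlphaLISA after 16 hr, decreased signal indicating inhibition.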
TDP1 cell noCPT = qHTS for Inhibitors of human tyrosyl-DNA phosphodiesterase 1 (TDP1): qHTS in cells in absence of CPT | DT40 Tdp1-/- hTDP1 cells, no CPT, ATP luminescence, 48 h | Potency, µM (doses to about 46.2 µM), usual class: inhibitors | 420,000 tested, 15% active | AID 686978, 2013; note: nearly all actives have a fitted effect of over 55% in size
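Growth kinetics read by CellTiter-Glo luminescence after ≥48 hr at 37 °C. Cells: DT40 Tdp1-/- stably carrying human TDP1, 400 per well, compound exposure in the absence of CPT (DMSO vehicle).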
Hits are given with their value. In the library only some 19% were active in any assay of this set; here they are far more common. Unless noted, calls come from the whole dose curve; as a rule, active = well fitted curve in the direction sought with a large enough effect; inconclusive = small, poorly fitted or top-dose-only effect, or another doubt; inactive = no such curve, though single readings can be large; an effect the other way counts as inactive or inconclusive.

`FC(F)(F)c1ccc2c(c1)ncc1c(-c3ccccc3)nn(-c3ccccc3)c12` gave TGFb SMAD3 inh inactive, HepG2 viability inactive, TDP1 cell CPT inactive and TDP1 cell noCPT inactive.
Screening COc1ccc(C2C(C#N)=C(N)N(N(C)C)C3=C2C(=O)CC(C)(C)C3)cc1OC (stereo unspecified) returned S-ASM inh inactive, TGFb SMAD3 inh inactive, HepG2 viability inactive, TDP1 cell CPT inactive, IL1B secr inh inactive and TDP1 cell noCPT inactive.
Cc1sc2ncnc(SCC(=O)N(C(C)C)C(C)C)c2c1C was read as S-ASM inh inactive, TGFb SMAD3 inh inactive, HepG2 viability inactive, TDP1 cell CPT inactive, IL1B secr inh inactive and TDP1 cell noCPT inactive.
`C(=C\c1ccccc1)/CN1CCN(C(c2cc3ccccc3o2)c2nnnn2C2CCCCC2)CC1` (stereo unspecified) gave TGFb SMAD3 inh inactive, HepG2 viability inactive, TDP1 cell CPT 18.4µM, IL1B secr inh inconclusive and TDP1 cell noCPT inconclusive.
CCn1c(SCC(=O)N2CCCc3ccccc32)nnc1-c1c[nH]c2ccccc12 was read as S-ASM inh inactive, TGFb SMAD3 inh inconclusive, HepG2 viability inactive, TDP1 cell CPT inconclusive, IL1B secr inh inactive and TDP1 cell noCPT inconclusive.
Screening CCN(CC(=O)Nc1ccccc1C(=O)OC)S(=O)(=O)c1ccccc1 returned S-ASM inh inactive, TGFb SMAD3 inh inactive, HepG2 viability inactive, TDP1 cell CPT 23µM, IL1B secr inh inactive and TDP1 cell noCPT inconclusive.
For CC(=C/C(=O)O)/C=C/c1ccc(Cl)o1 the results were S-ASM inh inactive, TGFb SMAD3 inh inactive, HepG2 viability inactive, TDP1 cell CPT inactive, IL1B secr inh inactive and TDP1 cell noCPT inactive.
For CN(C)c1c(Cl)cc(/C=C2\C=Cc3ccccc32)cc1Cl the results were TGFb SMAD3 inh inactive, HepG2 viability inactive, TDP1 cell CPT inconclusive and TDP1 cell noCPT inconclusive.
`O=C(O)CC1(O)C(=O)N(Cc2ccccc2)c2ccccc21` (stereo unspecified) gave S-ASM inh inactive, TGFb SMAD3 inh inactive, HepG2 viability inactive, TDP1 cell CPT inactive, IL1B secr inh inactive and TDP1 cell noCPT inactive.
`CCN(CC)c1ccc(/C=N/NC(=O)Cc2cccs2)c(O)c1` gave S-ASM inh inactive, TGFb SMAD3 inh inactive, HepG2 viability inactive, TDP1 cell CPT 4.61µM, IL1B secr inh inactive and TDP1 cell noCPT 5.17µM.
CCOc1ccc(-n2c(C)nc3cc(C(=O)NCc4ccc(C)cc4)ccc32)cc1 was read as TGFb SMAD3 inh inconclusive, HepG2 viability inactive, TDP1 cell CPT inconclusive and TDP1 cell noCPT 16µM.
`COC(=O)N/N=C/c1cn(Cc2ccccc2Cl)c2ccccc12` gave S-ASM inh inactive, TGFb SMAD3 inh inactive, HepG2 viability inactive, TDP1 cell CPT 18µM, IL1B secr inh inactive and TDP1 cell noCPT 21µM.
Cc1c(C(=O)NCC2CCCO2)sc2nc(-c3ccc(F)cc3)cn12 (stereo unspecified) was read as S-ASM inh inactive, TGFb SMAD3 inh inactive, HepG2 viability inactive, TDP1 cell CPT 15µM, IL1B secr inh inactive and TDP1 cell noCPT inconclusive.
`COC(=O)N/N=C/c1cn(Cc2ccc(Cl)cc2Cl)c2ccccc12` gave S-ASM inh inactive, TGFb SMAD3 inh inactive, HepG2 viability inactive, TDP1 cell CPT inconclusive, IL1B secr inh inactive and TDP1 cell noCPT inconclusive.
For O=C(Cn1cc(C(F)(F)F)ccc1=O)N1CCc2ccccc2C1 the results were S-ASM inh inactive, TGFb SMAD3 inh inactive, HepG2 viability inactive, TDP1 cell CPT inactive, IL1B secr inh inactive and TDP1 cell noCPT inactive.
Cc1ccc2nc(N3CCN(C(=O)C4CC4)CC3)sc2c1 was read as TGFb SMAD3 inh inactive, HepG2 viability inactive, TDP1 cell CPT inactive and TDP1 cell noCPT inactive.
Screening Cc1nc2ccc(S(=O)(=O)Nc3cccc(-c4nc5cccnc5s4)c3C)cc2s1 returned S-ASM inh inactive, TGFb SMAD3 inh inactive, HepG2 viability inactive, TDP1 cell CPT inconclusive, IL1B secr inh inactive and TDP1 cell noCPT 26µM.
C(=C\c1nccc2c1[nH]c1ccccc12)/c1ccccc1 was read as S-ASM inh inactive, TGFb SMAD3 inh inconclusive, HepG2 viability 20µM, TDP1 cell CPT inconclusive, IL1B secr inh inactive and TDP1 cell noCPT 15µM.
Screening CN1CCN(CC(=O)Nc2ccc(Oc3ccccc3)cc2)CC1 returned S-ASM inh inactive, TGFb SMAD3 inh inactive, HepG2 viability inactive, TDP1 cell CPT inactive, IL1B secr inh inactive and TDP1 cell noCPT inconclusive.
For COc1ccc(C)cc1N(C)C(=O)CCc1nc(-c2ccccc2F)no1 the results were TGFb SMAD3 inh inconclusive, HepG2 viability inactive, TDP1 cell CPT 18.4µM and TDP1 cell noCPT inconclusive.
`O=C(NC(=S)Nc1ccc2oc(-c3cccnc3)nc2c1)c1cccc(Cl)c1` gave S-ASM inh inactive, TGFb SMAD3 inh inactive, HepG2 viability inactive, TDP1 cell CPT 16µM, IL1B secr inh inactive and TDP1 cell noCPT inconclusive.
Screening O=C1c2ccccc2OC2(C=Cc3ccccc3O2)N1Cc1ccccc1 (stereo unspecified) returned S-ASM inh inconclusive, TGFb SMAD3 inh inactive, HepG2 viability inactive, TDP1 cell CPT 4.6µM, IL1B secr inh inactive and TDP1 cell noCPT 18µM.
`CC1(C)CC(=O)C(=Cc2cn(-c3ccccc3)nc2-c2ccccc2)C(=O)C1` gave S-ASM inh inactive, TGFb SMAD3 inh inactive, HepG2 viability inactive, TDP1 cell CPT 23µM, IL1B secr inh inactive and TDP1 cell noCPT 23µM.
Screening O=C(CNC(=O)c1nc[nH]c1C(=O)N1CCN(c2ccccc2)CC1)OCc1ccccc1 returned S-ASM inh inactive, TGFb SMAD3 inh inactive, HepG2 viability inactive, TDP1 cell CPT inactive, IL1B secr inh inactive and TDP1 cell noCPT inactive.
O=C(c1ccc(Cl)cc1)C1C2C(=O)N(c3ccccc3)C(=O)C2C2CCCN21 (stereo unspecified) was read as S-ASM inh inactive, TGFb SMAD3 inh inactive, HepG2 viability inactive, TDP1 cell CPT inactive, IL1B secr inh inactive and TDP1 cell noCPT inactive.
For CCOC(=O)[C@]12CCCC=C1N(Cc1ccc3c(c1)OCO3)C(=O)[C@H](CC(=O)NCCCCc1ccccc1)C2 the results were TDP1 cell CPT inconclusive, IL1B secr inh -63.0 and TDP1 cell noCPT 20.6µM.
For O=C1N[C@H]2CC=C[C@H]2N(Cc2cccs2)c2ccccc21 the results were S-ASM inh inactive, TGFb SMAD3 inh inactive, HepG2 viability inactive, TDP1 cell CPT inconclusive, IL1B secr inh inactive and TDP1 cell noCPT inactive.
Screening CCCc1nc2oc3cc(OC)ccc3c(=O)c2c(=O)n1CCc1ccccc1 returned S-ASM inh inactive, TGFb SMAD3 inh inactive, HepG2 viability inactive, TDP1 cell CPT 20.6µM, IL1B secr inh inactive and TDP1 cell noCPT 23.1µM.
